Assay results reported in PubChem BioAssay (NCI).
About 79,000 compounds went through this panel and 15% of them were active in at least one assay; those are over-represented in the sample as a whole. Activity calls are given as the source filed them. Cut-off read from the data, not from the text of the source: active = growth inhibition above about 70%; inactive = the rest.

How the values were obtained:
[1] = NCI Yeast Anticancer Drug Screen. Data for the rad52 strain (AID 147);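 note: 0% = growth of vehicle-treated control cultures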; conditions: S. cerevisiae rad52 mutant growth inhibition, active compounds read high
How it was run: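 Here a repair-compromised yeast strain receives each compound; its growth is then quantified and normalised to vehicle-only controls.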

[2] = NCI Yeast Anticancer Drug Screen. Data for the wt1 strain (AID 149);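 note: 0% = growth of vehicle-treated wt1 cultures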; conditions: S. cerevisiae wt1 strain (SPY 50644) growth inhibition, active compounds read high
How it was run: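 The wt1 strain was treated with compounds, and growth was compared with vehicle-treated cultures to give inhibition.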

[3] = NCI Yeast Anticancer Drug Screen. Data for the mgt1 strain (AID 153); conditions: S. cerevisiae mgt1 mutant growth inhibition, active compounds read high
How it was run: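 Measured: inhibition of mgt1 yeast growth by compound, normalized to vehicle-treated cultures.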

[4] = NCI Yeast Anticancer Drug Screen. Data for the mec2-1 strain (AID 157); conditions: S. cerevisiae mec2-1 strain, active compounds read high
How it was run: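 Using mec2-1 yeast: add compound, measure growth, express inhibition versus vehicle-treated cultures.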

[5] = NCI Yeast Anticancer Drug Screen. Data for the sgs1 mgt1 strain (AID 161);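 note: 0% = growth of cultures given vehicle only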; conditions: S. cerevisiae sgs1 mgt1 strain, active compounds read high
How it was run: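 Compounds are added to genetically altered yeast, and growth is compared with cultures given vehicle alone to give percent inhibition.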

[6] = NCI Yeast Anticancer Drug Screen. Data for the CLN2oe strain (AID 163);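 note: 0% = growth of vehicle-only control cultures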; conditions: S. cerevisiae CLN2oe strain, active compounds read high
How it was run: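 Whole-cell yeast growth assay. A strain engineered for altered cell-cycle control received compound, and inhibition relative to vehicle-treated cultures was recorded.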

[7] = NCI Yeast Anticancer Drug Screen. Data for the cln2 rad14 strain (AID 165);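 note: 0% = growth equal to vehicle treated cultures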; conditions: S. cerevisiae cln2 rad14 strain, active compounds read high
How it was run: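 Yeast strain cln2 rad14, bearing defects in cell cycle control and DNA repair, serves as the test system; values reflect growth inhibition compared with vehicle.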

[8] = NCI Yeast Anticancer Drug Screen. Data for the bub3 strain (AID 167); conditions: S. cerevisiae bub3 mutant strain, active compounds read high
How it was run: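 Part of a panel of yeast mutants defective in DNA damage repair or cell cycle regulation. Each strain is grown with compound, and inhibition is calculated relative to solvent-treated cultures.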

[9] = NCI Yeast Anticancer Drug Screen. Data for the wt2 strain (AID 169);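 note: 0% = growth of vehicle-treated yeast cultures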; conditions: S. cerevisiae wt2 strain growth inhibition, active compounds read high
How it was run: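 Treated yeast vs. vehicle-treated yeast: growth inhibition determined.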

[10] = NCI Yeast Anticancer Drug Screen. Data for the mlh1 strain (AID 171);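 note: 0% = growth of vehicle-treated control cultures of the same strain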; conditions: S. cerevisiae mlh1 strain growth inhibition, active compounds read high
How it was run: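 A yeast strain with a defined genetic lesion serves as the test organism. Cultures receive compound or vehicle, and growth is measured.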

[11] = NCI Yeast Anticancer Drug Screen. Data for the sgs1 strain (AID 173);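 note: 0% = growth of vehicle-only control cultures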; conditions: S. cerevisiae sgs1 mutant, active compounds read high
How it was run: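 A genetically defined yeast mutant is incubated with the test compound, and its growth is compared to that of the same strain given vehicle.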

[12] = NCI Yeast Anticancer Drug Screen. Data for the mlh1 rad18 strain (AID 175); conditions: S. cerevisiae mlh1 rad18 strain growth inhibition, active compounds read high
How it was run: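 Steps: expose repair-defective yeast to compound; measure growth; express inhibition against vehicle-treated controls.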

[13] = NCI Yeast Anticancer Drug Screen. Data for the rad18 strain (AID 177); conditions: S. cerevisiae rad18 mutant growth inhibition, active compounds read high
How it was run: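 Measured value is growth inhibition of a yeast strain bearing a DNA repair alteration, referenced to vehicle-treated cells.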

[14] = at 5.0 µM (retest, dose inferred, filed as 0.5)
[15] = at 50.0 µM (retest, dose inferred, filed as 5.0)

Measured: growth inhibition

Cc1cc(S(=O)(=O)Nc2nnc3cnc4ccccc4n23)c(S)cc1Cl
inactive: [1]; at 1.2 µM -1% | [1]; at 3.7 µM 0% | [1]; at 11.0 µM 4% | [1]; at 33.0 µM 17% | [1]; at 100.0 µM 43% | [2]; at 1.2 µM -1% | [2]; at 3.7 µM -3% | [2]; at 11.0 µM 4% | [2]; at 33.0 µM 11% | [2]; at 100.0 µM 28% | [3]; at 1.2 µM -2% | [3]; at 3.7 µM -2% | [3]; at 11.0 µM -1% | [3]; at 33.0 µM 26% | [3]; at 100.0 µM 34% | [4]; at 1.2 µM -1% | [4]; at 3.7 µM 0% | [4]; [14] 2% | [4]; at 11.0 µM 6% | [4]; at 33.0 µM 19% | [4]; [15] 61% | [4]; at 50.0 µM 1.7% | [4]; at 100.0 µM 54% | [5]; [14] -1% | [5]; [15] 47% | [5]; at 50.0 µM -11.9% | [6]; at 1.2 µM 3% | [6]; at 3.7 µM 3% | [6]; at 11.0 µM 16% | [6]; at 33.0 µM 24% | [6]; at 100.0 µM 44% | [7]; [14] 48% | [7]; [15] 54% | [7]; at 50.0 µM 52% | [8]; at 1.2 µM 4% | [8]; at 3.7 µM 1% | [8]; [14] 11% | [8]; at 11.0 µM 2% | [8]; at 33.0 µM 10% | [8]; at 50.0 µM -18.8% | [8]; at 100.0 µM 32% | [9]; at 1.2 µM -1% | [9]; at 3.7 µM -2% | [9]; at 11.0 µM 4% | [9]; at 33.0 µM 14% | [9]; at 100.0 µM 35% | [10]; at 1.2 µM -3% | [10]; at 3.7 µM -4% | [10]; at 11.0 µM 1% | [10]; at 33.0 µM 13% | [10]; at 100.0 µM 43% | [11]; at 1.2 µM -2% | [11]; at 3.7 µM 1% | [11]; at 11.0 µM 2% | [11]; at 33.0 µM 22% | [11]; at 100.0 µM 58% | [12]; [14] 8% | [12]; at 50.0 µM 15.2% | [13]; at 1.2 µM -6% | [13]; at 3.7 µM -1% | [13]; at 11.0 µM 21% | [13]; at 33.0 µM 14% | [13]; at 100.0 µM 48%
active: [8]; [15] 70% | [12]; [15] 82%
